Measurements reported in PubChem BioAssay (EPA / NIEHS).
Records with an inconclusive call do not appear. The source made the active and inactive calls. How the source made its calls, unless noted: active means hit-call score of the fitted dose curve at least 0.9, where 1 is the maximum; inconclusive means response in the unintended direction; inactive means score below 0.9.

experiment: STM_H9_OrnithineISnorm_perc: Stemina devTOX quickPredict H9 human embryonic stem cell (hESC)-based Assay for Ornithine (ORN) Metabolite Biomarker, Normalized (AID 2283712; active means hit-call score of the fitted dose curve at least 0.9, where 1 is the maximum; inactive means score below 0.9;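 further: ornithine released into spent medium during last day measured by mass spectrometry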)
Summary of the method: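 Cells: undifferentiated H9 hESC. Dosing: 72 h, media replaced every 24 h. Sample: final 24-h conditioned media, 40% acetonitrile. Read: UPLC-HRMS ornithine area vs 13C standard, % DMSO control.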

Compound	AC50	outcome
CC(C)C(=O)Nc1ccc([N+](=O)[O-])c(C(F)(F)F)c1	77100 nM (active)	–
Nc1ccn([C@@H]2O[C@H](CO)[C@@H](O)[C@@H]2O)c(=O)n1	235 nM (active)	–
OCCNCCO	–	inactive
COc1cc2c(c(OC)c1OC)-c1ccc(OC)c(=O)cc1[C@@H](NC(C)=O)CC2	15.9 nM (active)	–
NC(=O)N1c2ccccc2C=Cc2ccccc21	–	inactive
OC(Cn1cncn1)(Cn1cncn1)c1ccc(F)cc1F	–	inactive
O=c1[nH]cnc2c1ncn2[C@H]1CC[C@@H](CO)O1	–	inactive
O=S1(=O)CCCO1	–	inactive
Cc1ncc([C@@H](CCCCCCc2ccc3c(n2)NCCC3)CC(=O)O)cn1	–	inactive
CCCCCCCCCC	–	inactive
CCN(CC)C(=S)SSC(=S)N(CC)CC	320 nM (active)	–
CC[C@H](C)C(=O)O[C@H]1C[C@H](O)C=C2C=C[C@H](C)[C@H](CC[C@@H](O)C[C@@H](O)CC(=O)O)[C@H]21	–	inactive

experiment: STM_H9_CystineISnorm_perc: Stemina devTOX quickPredict H9 human embryonic stem cell (hESC)-based Assay for Cystine (CYSS) Metabolite Biomarker, Normalized (AID 2283713; active means hit-call score of the fitted dose curve at least 0.9, where 1 is the maximum; inactive means score below 0.9)
Summary of the method: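 Secreted cystine was measured by UPLC-HRMS in H9 hESC medium after 72h compound exposure with 24-hourly replenishment. Values are standard-normalized areas relative to 0.1% DMSO.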

Compound	AC50	outcome
CC(C)C(=O)Nc1ccc([N+](=O)[O-])c(C(F)(F)F)c1	31600 nM (active)	–
Nc1ccn([C@@H]2O[C@H](CO)[C@@H](O)[C@@H]2O)c(=O)n1	142 nM (active)	–
OCCNCCO	22200 nM (active)	–
COc1cc2c(c(OC)c1OC)-c1ccc(OC)c(=O)cc1[C@@H](NC(C)=O)CC2	12.1 nM (active)	–
NC(=O)N1c2ccccc2C=Cc2ccccc21	4320 nM (active)	–
OC(Cn1cncn1)(Cn1cncn1)c1ccc(F)cc1F	–	inactive
O=c1[nH]cnc2c1ncn2[C@H]1CC[C@@H](CO)O1	–	inactive
O=S1(=O)CCCO1	83000 nM (active)	–
Cc1ncc([C@@H](CCCCCCc2ccc3c(n2)NCCC3)CC(=O)O)cn1	10.1 nM (active)	–
CCCCCCCCCC	–	inactive
CCN(CC)C(=S)SSC(=S)N(CC)CC	682 nM (active)	–
CC[C@H](C)C(=O)O[C@H]1C[C@H](O)C=C2C=C[C@H](C)[C@H](CC[C@@H](O)C[C@@H](O)CC(=O)O)[C@H]21	–	inactive

experiment: STM_H9_OrnCyssISnorm_ratio: Stemina devTOX quickPredict H9 human embryonic stem cell (hESC)-based Assay for Ornithine (ORN):Cystine (CYSS) Ratio (AID 2283714)
Summary of the method: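 Undifferentiated H9 hESCs were exposed to compound for 72h with media and chemical replaced every 24h. Final 24-h conditioned media were deproteinized and analysed by UPLC-HRMS. ORN and CYSS peak areas were normalized to C13 internal standards and the ratio taken versus 0.1% DMSO.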

Compound	AC50	outcome
CC(C)C(=O)Nc1ccc([N+](=O)[O-])c(C(F)(F)F)c1	50000 nM (active)	–
Nc1ccn([C@@H]2O[C@H](CO)[C@@H](O)[C@@H]2O)c(=O)n1	203 nM (active)	–
OCCNCCO	14000 nM (active)	–
COc1cc2c(c(OC)c1OC)-c1ccc(OC)c(=O)cc1[C@@H](NC(C)=O)CC2	12.7 nM (active)	–
NC(=O)N1c2ccccc2C=Cc2ccccc21	4180 nM (active)	–
OC(Cn1cncn1)(Cn1cncn1)c1ccc(F)cc1F	–	inactive
O=S1(=O)CCCO1	78200 nM (active)	–
Cc1ncc([C@@H](CCCCCCc2ccc3c(n2)NCCC3)CC(=O)O)cn1	10.4 nM (active)	–
CCN(CC)C(=S)SSC(=S)N(CC)CC	325 nM (active)	–

experiment: CEETOX_H295R_MTT_cell_viability: Viability Assessment in the CeeTox HT-H295R MTT Assay (AID 2283718; active means hit-call score of the fitted dose curve at least 0.9, where 1 is the maximum; inactive means score below 0.9;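 on AC50: curve fitted both ways so AC50 may mark viability loss or gain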)
Summary of the method: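 H295R cells prestimulated 48 h with 10 uM forskolin, then exposed 48 h to test chemical (0.1% DMSO final). Viability by MTT (0.5 mg/ml, 4 h, 37 C), absorbance 570/650 nm; percent change versus DMSO, bidirectional fit.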

Compound	outcome	AC50
CCCCCCCCCCCCCCO	inactive	–
c1ccc2c(c1)-c1cccc3c1c-2cc1ccccc13	inactive	–
OCc1c[nH]c2ccccc12	inactive	–
Nc1ccn([C@@H]2O[C@H](CO)[C@@H](O)[C@@H]2O)c(=O)n1	–	1430 nM (active)
CCOc1ccc2[nH]cc(C(=O)NCc3ccccc3)c(=O)c2n1	inactive	–
COc1cc2c(c(OC)c1OC)-c1ccc(OC)c(=O)cc1[C@@H](NC(C)=O)CC2	–	118 nM (active)
O=S(=O)(O)c1ccc(N=Nc2c(O)ccc3cc(S(=O)(=O)O)ccc23)cc1	inactive	–
CCCCC(CC)C(=O)OCCOCCOCCOC(=O)C(CC)CCCC (centres undefined)	inactive	–
Cc1ncc([C@@H](CCCCCCc2ccc3c(n2)NCCC3)CC(=O)O)cn1	inactive	–
CCN(CC)C(=S)SSC(=S)N(CC)CC	inactive	–
CC[C@H](C)C(=O)O[C@H]1C[C@H](O)C=C2C=C[C@H](C)[C@H](CC[C@@H](O)C[C@@H](O)CC(=O)O)[C@H]21	inactive	–
CCCCCCCCN(C)C	inactive	–

experiment: Tanguay_ZF_120hpf_ActivityScore_legacy: (Legacy) Oregon State University Tanguay Lab 120 Hour Post-fertilization zebrafish Assay Score for Activity (AID 2283742);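 on AC50: static exposure from 6 hpf until 120 hpf at 28 °C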
Summary of the method: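 Tropical 5D wild-type zebrafish embryos, dechorionated with pronase at 4 hpf, were exposed singly from 6 hpf to 120 hpf statically at 28C in 0.64% DMSO. Malformations and mortality were scored as binary by brightfield, with the activity score combining 18 morphology components.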

Compound	outcome	AC50
CCCCCCCCCCCCCCO	inactive	–
CC(C)C(=O)Nc1ccc([N+](=O)[O-])c(C(F)(F)F)c1	inactive	–
CC(C)CC(C)O (centres undefined)	inactive	–
CCCCCCOC(=O)CC(CC(=O)OCCCCCC)(OC(=O)CCC)C(=O)OCCCCCC	inactive	–
OCC(CO)(CO)CO	inactive	–
c1ccc2c(c1)-c1cccc3c1c-2cc1ccccc13	inactive	–
CC(C)CCCCCCOC(=O)C1CCCCC1C(=O)OCCCCCCC(C)C (centres undefined)	inactive	–
CC1(C)C(=O)N(Cl)C(=O)N1Cl	inactive	–
Nc1ccn([C@@H]2O[C@H](CO)[C@@H](O)[C@@H]2O)c(=O)n1	inactive	–
OCCNCCO	inactive	–
CCCCOC(=O)c1ccccc1	inactive	–
COc1cc2c(c(OC)c1OC)-c1ccc(OC)c(=O)cc1[C@@H](NC(C)=O)CC2	–	36400 nM (active)
c1ccc(C(O[C@@H]2CCCN(CCc3ccc4c(c3)OCO4)C2)c2ccccc2)cc1	–	36300 nM (active)
O=S(=O)(O)c1ccc(N=Nc2c(O)ccc3cc(S(=O)(=O)O)ccc23)cc1	inactive	–
CCOC(N)=O	inactive	–
NC(=O)N1c2ccccc2C=Cc2ccccc21	–	25.1 nM (active)
OCCOCCOCCO	inactive	–

Compound	outcome	AC50
OC(Cn1cncn1)(Cn1cncn1)c1ccc(F)cc1F	inactive	–
O=c1[nH]cnc2c1ncn2[C@H]1CC[C@@H](CO)O1	inactive	–
CCCCC(CC)C(=O)OCCOCCOCCOC(=O)C(CC)CCCC (centres undefined)	inactive	–
O=S1(=O)CCCO1	inactive	–
Cc1ncc([C@@H](CCCCCCc2ccc3c(n2)NCCC3)CC(=O)O)cn1	inactive	–
CCCCCOC(C)=O	inactive	–
CCCCCCCCCC	inactive	–
CCN(CC)C(=S)SSC(=S)N(CC)CC	–	831 nM (active)
CC(=O)c1ccccc1	inactive	–
CC[C@H](C)C(=O)O[C@H]1C[C@H](O)C=C2C=C[C@H](C)[C@H](CC[C@@H](O)C[C@@H](O)CC(=O)O)[C@H]21	inactive	–
CNC(C)=O	inactive	–
O=C(O)c1cccc(C[C@@H]2COc3ccc(OCc4nc5cc(F)ccc5s4)cc3[C@@H]2O)c1	–	37300 nM (active)
CCc1cccc(CC)c1N	inactive	–
O=C(O)c1ccc2c(c1)nc(C(=O)NC1CCN(C3CC3)CC1)n2Cc1cc(-c2ccc(Cl)s2)on1	inactive	–
Cc1nccn1-c1ccc(Sc2cccc(C3(C(N)=O)CCOCC3)c2)cc1	inactive	–
C=CN1CCCC1=O	inactive	–
CCCCCCCCN(C)C	inactive	–
